Measured values taken from PubChem BioAssay (NCATS).
Results filed as inconclusive are left out. Entries that show only a call come without a potency. Active and inactive are the calls of the source. Unless noted, calls follow the shape of the full dose curve.

What was measured:
[1] = Primary qHTS for Huh7 cytotoxicity: counterscreen for inhibitors of MERS-S pseudotyped particle cell entry (AID 1479147)
[2] = Primary qHTS for inhibitors of MERS-S pseudo-typed particle cell entry (AID 1479149); also: nearly all actives have a fitted effect of over 60% in size; also: potency is read from the fitted curve at half-maximal effect
[3] = Primary qHTS for Vero E6 cytotoxicity: counterscreen for inhibitors of SARS-S pseudo-typed particle cell entry (AID 1479150)
[4] = Primary qHTS for inhibitors of La Crosse Virus (LACV) - induced cell death in SH-SY5Y cells (AID 1508616; active = well fitted curve in the direction sought with a large enough effect; an effect the other way counts as inactive or inconclusive;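 also: top concentration of the series differs between compounds; higher means more rescue of cells from virus-induced death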)
Outline: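 Cytopathicity rescue screen: compounds pinned onto SH-SY5Y cells, which are then infected with LACV (MOI 0.01) and held 6 days at 37C. Percent activity is scaled between infected DMSO control and uninfected DMSO control.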

[5] = target: Calcium and integrin-binding protein 1 (Homo sapiens) (UniProt Q99828); assay: Primary qHTS for Identification of Calcium Integrin Binding Protein 1 (CIB1) Competitor (AID 1508620; active = well fitted curve in the direction sought with a large enough effect; an effect the other way counts as inactive or inconclusive;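 also: GST tagged CIB1 binding a fluorescein labelled alphaIIb integrin peptide tracer; top concentration of the series differs between compounds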)
Calcium and integrin-binding protein 1 (Homo sapiens), sequence (Q99828 whole entry, looked up): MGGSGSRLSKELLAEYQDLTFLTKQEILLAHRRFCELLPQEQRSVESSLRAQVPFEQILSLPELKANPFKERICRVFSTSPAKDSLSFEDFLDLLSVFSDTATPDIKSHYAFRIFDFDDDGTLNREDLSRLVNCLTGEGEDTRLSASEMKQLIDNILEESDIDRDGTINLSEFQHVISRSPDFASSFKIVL
Outline: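 Fluorescence polarization competition: GST-tagged CIB1 (1 uM final) preincubated with compound 15 min at room temperature, then FITC-labelled alphaIIb peptide (100 nM final) added. After 15 min at room temperature, polarization read at Ex 480/Em 540.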

[6] = Confirmatory qHTS for VERO E6 Cytotoxicity Assay: Counterscreen for SARS-CoV-2 CPE Assay (AID 1508605); also: nearly all actives have a fitted effect of over 60% in size; also: potency is read from the fitted curve at half-maximal effect
[7] = Confirmatory qHTS for activators (rescue) of SARS-CoV-2 Cytopathic Effect (CPE) (AID 1508606); settings: Vero E6 SARS-CoV-2 CPE rescue, viability luminescence; also: potency is read from the fitted curve at half-maximal effect; nearly all actives have a fitted effect of over 70% in size

Question: Which results are given for `Cc1ccc(-c2ncc(Cl)cc2-c2ccc(S(C)(=O)=O)cc2)cn1`?
Answer: Potency [1]: inactive; Potency [2]: inactive; Potency [3]: inactive

Question: What does the source list for `NC(CS)C(=O)O` (stereo not drawn)?
Answer: Potency [1]: inactive; Potency [2]: inactive; Potency [3]: inactive

Question: For `NC[C@H]1O[C@H](O[C@H]2[C@H](O)[C@@H](O[C@H]3O[C@H](CO)[C@@H](O)[C@H](N)[C@H]3O)[C@H](N)C[C@@H]2N)[C@H](O)[C@@H](O)[C@@H]1O`, which outcome [1] is on record?
Answer: inactive [at 5.34 µM]

Question: What about the outcome [2] of the same molecule?
Answer: inactive [at 5.34 µM]

Question: And the outcome [3]?
Answer: inactive [at 5.34 µM]

Question: Which results are given for `O=C(NC(Cc1cc(=O)[nH]c2ccccc12)C(=O)O)c1ccc(Cl)cc1` (stereo not drawn)?
Answer: Potency [1]: inactive; Potency [2]: inactive; Potency [3]: inactive

Question: With `CC(=O)[C@H]1CC[C@H]2[C@@H]3C[C@H](C)C4=CC(=O)CC[C@]4(C)[C@H]3[C@@H](O)C[C@]12C` as the molecule, how does the Potency [1] read?
Answer: inactive

Question: And the Potency [2]?
Answer: inactive

Question: What about the Potency [3] of the same molecule?
Answer: inactive

Question: For `O=C(CCBr)N1CCN(C(=O)CCBr)CC1`, which Potency [1] is on record?
Answer: inactive

Question: And the Potency [2]?
Answer: inactive

Question: What about the Potency [3] of the same molecule?
Answer: inactive

Question: Which Potency [1] does the source give for `N#CSCC(=O)O` here?
Answer: inactive

Question: And the Potency [2]?
Answer: inactive

Question: And the Potency [3]?
Answer: inactive

Question: Which Potency [2] does the source give for `CC(=O)S[C@@H]1CC2=CC(=O)CC[C@]2(C)[C@H]2CC[C@@]3(C)[C@@H](CC[C@@]34CCC(=O)O4)[C@H]12` here?
Answer: inactive

Question: What about the Potency [3] of the same molecule?
Answer: inactive

Question: What does the source list for `CCN(CC)C(C)CN1c2ccccc2Sc2ccccc21` (stereo not drawn)?
Answer: Potency [1]: inactive; Potency [3]: inactive

Question: Which results are given for `NC(N)=NS(=O)(=O)c1ccc(N)cc1`?
Answer: Potency [1]: inactive; Potency [3]: inactive

Question: Which outcome [4] does the source give for `CN(C)CCc1c[nH]c2cccc(OP(=O)(O)O)c12` here?
Answer: inactive

Question: And the Potency [5]?
Answer: inactive

Question: With `CN1CCN(CCC=C2c3ccccc3Sc3ccc(S(=O)(=O)N(C)C)cc32)CC1` as the molecule, how does the Potency [2] read?
Answer: inactive

Question: What about the Potency [6] of the same molecule?
Answer: 11.2 µM (active)

Question: Which Potency [3] does the source give for `OCCN1CCN(CC/C=C2/c3ccccc3Sc3ccc(C(F)(F)F)cc32)CC1` here?
Answer: inactive

Question: For `CN(c1nccc(=O)[nH]1)C1CCN(c2nc3ccccc3n2Cc2ccc(F)cc2)CC1`, which Potency [1] is on record?
Answer: inactive

Question: And the Potency [3]?
Answer: inactive

Question: What does the source list for `N#Cc1ccc2c(c1)N(CCCN1CCC(O)CC1)c1ccccc1S2`?
Answer: Potency [1]: inactive; Potency [3]: inactive; Potency [6]: inactive; Potency [7]: 11.2 µM (active)

Question: Which results are given for `CC(=O)OCC(=O)[C@H]1CC[C@H]2[C@@H]3CCC4=CC(=O)CC[C@]4(C)[C@H]3CC[C@]12C`?
Answer: Potency [1]: inactive; Potency [3]: inactive

Question: For `C[n+]1c2cc(N)ccc2cc2ccc(N)cc21` (tested in a mixture with another compound), which Potency [2] is on record?
Answer: 7.94 µM (active)

Question: Which Potency [2] does the source give for `CN(C)c1ccc2nc3ccc(=[N+](C)C)cc-3sc2c1` here?
Answer: 7.08 µM (active)

Question: Which results are given for `Nc1ncn([C@H]2C[C@H](O)[C@@H](CO)O2)c(=O)n1`?
Answer: Potency [1]: inactive; Potency [3]: inactive

Question: Which Potency [1] does the source give for `C=CCN1C[C@H](C(=O)N(CCCN(C)C)C(=O)NCC)C[C@@H]2c3cccc4[nH]cc(c34)C[C@H]21` here?
Answer: inactive

Question: And the Potency [3]?
Answer: inactive

Question: Which Potency [1] does the source give for `CC(C)(C)CC(C)(C)c1ccc(OCCOCC[N+](C)(C)Cc2ccccc2)cc1` here?
Answer: inactive

Question: And the Potency [3]?
Answer: inactive

Question: Which Potency [1] does the source give for `CC(=O)[C@H]1CC[C@H]2[C@@H]3C=CC4=CC(=O)CC[C@@]4(C)[C@@H]3CC[C@]12C` here?
Answer: inactive

Question: And the Potency [3]?
Answer: inactive

Question: What does the source list for `O=C(OCc1ccccc1)c1ccccc1`?
Answer: Potency [1]: inactive; Potency [3]: inactive

Question: With `CN(C)CCOc1ccc(/C(=C(/CCCl)c2ccccc2)c2ccccc2)cc1` as the molecule, how does the Potency [1] read?
Answer: inactive

Question: And the Potency [3]?
Answer: inactive

Question: Which results are given for `O=c1[nH]c(=O)n([C@H]2C[C@H](O)[C@@H](CO)O2)cc1F`?
Answer: Potency [2]: inactive; Potency [3]: inactive

Question: What does the source list for `CCCCC[C@H](O)/C=C/[C@@H]1[C@H]2C/C(=C/CCCC(=O)O)O[C@H]2C[C@H]1O`?
Answer: Potency [1]: inactive; Potency [2]: inactive; Potency [3]: inactive

Question: What does the source list for `CN1CCN(C(c2ccccc2)c2ccc(Cl)cc2)CC1` (stereo not drawn)?
Answer: Potency [1]: inactive; Potency [3]: inactive; Potency [6]: inactive

Question: For `CC(=O)O[C@]1(C(C)=O)CC[C@H]2[C@@H]3C[C@H](C)C4=CC(=O)CC[C@]4(C)[C@H]3CC[C@@]21C`, which Potency [1] is on record?
Answer: inactive

Question: What about the Potency [3] of the same molecule?
Answer: inactive

Question: Which Potency [1] does the source give for `COc1ccc(-c2ccc3cc(C(=O)O)ccc3c2)cc1C12CC3CC(CC(C3)C1)C2` here?
Answer: inactive

Question: And the Potency [3]?
Answer: inactive

Question: What does the source list for `CNCCC=C1c2ccccc2CCc2ccccc21`?
Answer: Potency [3]: inactive; Potency [6]: inactive

Question: With `Cc1ccc(Nc2nccc(N(C)c3ccc4c(C)n(C)nc4c3)n2)cc1S(N)(=O)=O` as the molecule, how does the Potency [1] read?
Answer: inactive

Question: What about the Potency [3] of the same molecule?
Answer: inactive

Question: Which results are given for `CCOc1ccc2nc3cc(N)ccc3c(N)c2c1`?
Answer: Potency [1]: inactive; Potency [3]: inactive

Question: With `C#CCC(Cc1cnc2nc(N)nc(N)c2n1)c1ccc(C(=O)N[C@@H](CCC(=O)O)C(=O)O)cc1` (stereo partly drawn) as the molecule, how does the Potency [2] read?
Answer: inactive
